Source: PubChem BioAssay (National Center for Advancing Translational Sciences (NCATS))
Six1-Eya2 blk: qHTS Assay for Inhibitors of the Six1/Eya2 Interaction; AlphaScreen GST-Six1/His-Eya2 binding, biochemical; active compounds read low; activity change, % (concentration not given with the values); 360,000 tested, 0.56% active; Homeobox protein SIX1 (Homo sapiens) + Protein phosphatase EYA2 (Homo sapiens), …; in the data active = activity change below about -65%; inconclusive = mostly about -30% to -63%; note: % is set by controls: 0 for no effect and ±100 for the full control effect
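Homogeneous AlphaScreen proximity assay pairing GST-Six1 with His-tagged Eya2 (added as 5X mix: 250 nM and 500 nM) in 50 mM Tris pH 8.0, 300 mM NaCl, 1 mM TCEP. Glutathione donor and nickel acceptor beads; 1 h, 37 °C, dark.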
BAZ2B inh: qHTS Assay for Inhibitors of BAZ2B; Bromodomain adjacent to zinc finger domain protein 2B (Homo sapiens), Q9UIF8; AlphaScreen BAZ2B-H3K14Ac peptide displacement; Potency, µM (titrated, usually from 114 µM), inactives show top-dose activity change, negative = inhibition, usual class: inhibitors; 360,000 tested, 4.4% active; note: potency is the fitted concentration of half-maximal effect; % is set by controls: 0 for no effect and ±100 for the full control effect; nearly all actives have a fitted effect of over 60% in size
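AlphaScreen displacement: compounds (up to 110uM) incubated 30 min at room temperature with a preformed 50 nM BAZ2B/50 nM biotinylated H3K14Ac peptide complex in PBS pH 7.4 with Tween-20. Donor and acceptor beads at 10 ug/mL final added, 20 min light-protected before reading.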
JMJD2A Tudor inh: qHTS Assay for Inhibitors of JMJD2A-Tudor Domain; AlphaScreen JMJD2A-Tudor / H3K4me3 peptide binding; Potency, µM (series often up to 114 µM), for inactives: at the highest dose activity change, negative = inhibition, usual class: inhibitors; 390,000 tested, 4.4% active; note: potency is the fitted concentration of half-maximal effect; % is set by controls: 0 for no effect and ±100 for the full control effect; nearly all actives have a fitted effect of over 50% in size
HP1b chromo inh: HTS for Inhibitors of HP1-beta Chromodomain Interactions with Methylated Histone Tails; AlphaScreen HP1-beta / biotin-H3K9me3 peptide binding; Potency, µM (series often up to 114 µM), for the others: at the highest dose activity change, negative = inhibition, actives largely listed as inhibitors; 390,000 tested, 0.56% active; AID 540317, 2011; note: potency is the fitted concentration of half-maximal effect; nearly all actives have a fitted effect of over 70% in size
Target sequence (P83916 whole entry, looked up): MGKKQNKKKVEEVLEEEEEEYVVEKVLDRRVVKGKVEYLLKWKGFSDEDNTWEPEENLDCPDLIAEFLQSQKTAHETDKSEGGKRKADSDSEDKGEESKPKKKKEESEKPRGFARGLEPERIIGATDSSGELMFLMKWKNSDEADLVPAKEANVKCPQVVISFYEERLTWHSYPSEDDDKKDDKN
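HP1-beta protein (50 nM final) preincubated 30 min at room temperature with biotinylated H3(1-18)K9me3 peptide (50 nM) in PBS pH 7.4, 0.01% Tween-20, then compound added for 30 min. AlphaScreen streptavidin donor/nickel chelate acceptor beads (10 ug/mL final), 30 min dark, luminescence read.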
G9a inh-1: qHTS Assay for Inhibitors of Histone Lysine Methyltransferase G9a. AID 504332, 2011. G9a H3K9 monomethylation, AlphaScreen, 2 h. 350,000 tested, 8.8% active. Potency, µM (titrated, usually from 102 µM), inactives show at the highest dose activity, negative = inhibition, hits mostly inhibitors; note: potency is the fitted concentration of half-maximal effect; % is set by controls: 0 for no effect and ±100 for the full control effect; nearly all actives have a fitted effect of over 75% in size
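Quantitative HTS format: methyltransferase activity on a biotin-tagged H3K9 peptide is measured by AlphaScreen, using a rabbit anti-monomethyl-H3K9 antibody with streptavidin donor and anti-IgG acceptor beads. Final levels are 20 nM enzyme, 500 nM peptide, 20 uM SAM; 2 h RT.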
CtBP-E1A inh: qHTS Assay for Inhibitors of the CtBP/E1A Interaction; AlphaScreen GST-E1A/His-CtBP binding, 1536-well; active compounds read low; activity change, % (test concentration not listed); 340,000 tested, 0.49% active; in the data active = activity change below about -65%; inconclusive = mostly about -30% to -63%; note: % is set by controls: 0 for no effect and ±100 for the full control effect
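AlphaScreen with 125 nM GST-E1A and 125 nM His-CtBP (5X stocks) in Tris pH 8.0, 300 mM NaCl, BSA, Tween 20, TCEP. Compounds preincubated 2 h at 37 deg C, then glutathione donor/nickel acceptor beads added for 1 h at 37 deg C in dark.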
JMJD2E inh-1: Inhibitors of Human Jumonji Domain Containing 2E (JMJD2E): 8HQs - Round 1; AID 493212, 2011; shares compounds with BAZ2B inh; Potency, µM (doses to about 57 µM), for inactives: at the top dose activity, negative = inhibition, usual class: inhibitors; 130 tested, 89% active; JMJD2E demethylase, FDH-coupled NADH fluorescence
Target sequence (B2RXH2 1-337 limits assumed): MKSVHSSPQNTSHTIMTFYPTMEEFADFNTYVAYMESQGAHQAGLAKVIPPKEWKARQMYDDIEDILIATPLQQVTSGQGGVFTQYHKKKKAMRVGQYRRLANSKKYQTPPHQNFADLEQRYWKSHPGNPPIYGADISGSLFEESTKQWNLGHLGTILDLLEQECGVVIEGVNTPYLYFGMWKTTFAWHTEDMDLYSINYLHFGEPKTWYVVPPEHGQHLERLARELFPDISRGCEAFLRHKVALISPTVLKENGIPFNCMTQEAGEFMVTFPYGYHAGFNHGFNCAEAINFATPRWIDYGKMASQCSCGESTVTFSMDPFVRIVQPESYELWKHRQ
JMJD2E inh-2: Confirmation qHTS Assay for Inhibitors of Human Jumonji Domain Containing 2E (JMJD2E); shares compounds with JMJD2A Tudor inh; Recombinant JMJD2E, FDH-coupled NADH fluorescence (FDH is formaldehyde dehydrogenase); Potency, µM (series often up to 56.8 µM), inactives show at the highest dose activity change, negative = inhibition, usual class: inhibitors; 140 tested, 93% active
FDH counter: Counterscreen for JMJD2E Inhibitors: qHTS Assay for Inhibitors of Formaldehyde Dehydrogenase (FDH); Potency, µM (top dose mostly 56.7 µM), for inactives: top-dose activity, negative = inhibition, most hits filed as inhibitors; 140 tested, 10% active; AID 2680, 2010; FDH enzyme assay, NADH fluorescence kinetic; shares compounds with JMJD2A Tudor inh
JMJD2E MALDI inh: MALDI-TOF-MS Assay for Inhibitors of Human Jumonji Domain Containing 2E (JMJD2E); recombinant JMJD2E demethylation, MALDI-TOF-MS; shares compounds with JMJD2A Tudor inh; 45 tested, 90% active; AID 2688, 2010; Potency, µM, most hits filed as inhibitors;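 active = compounds whose IC50 for blocking JMJD2E demethylation is below 100 µM; inconclusive = dose dependent effect but IC50 above 100 µM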
G9a inh-2: qHTS Assay for Inhibitors of Histone Lysine Methyltransferase G9a: Hit Confirmation | Potency, µM, most hits filed as inhibitors | G9a H3K9 monomethylation, AlphaScreen, 2 h | shares compounds with JMJD2A Tudor inh | 370 tested, 89% active; note: potency is the fitted concentration of half-maximal effect; nearly all actives have a fitted effect of over 65% in size
* marks the source's active call; other numbers are inactive results; ? = inconclusive; / = no result shown; [ ] = another dose, or the depositor's remark. In the library only some 10% were active in any assay of this set; here they are far more common. Unless noted, calls come from the whole dose curve; as a rule, active = well fitted curve in the direction sought with a large enough effect; inconclusive = small, poorly fitted or top-dose-only effect, or another doubt; inactive = no such curve, though single readings can be large; an effect the other way counts as inactive or inconclusive.

SMILES	Six1-Eya2 blk	BAZ2B inh	JMJD2A Tudor inh	HP1b chromo inh	G9a inh-1	CtBP-E1A inh	others
CC(C)CCOP(=O)(c1ccc(N(C)C)cc1)C(O)c1ccccn1 (stereo not drawn)	0.1	-2.3%	-24.6%	23.3%	-7.1%	-5.1
CCc1cccc(C)c1NC(=O)c1cccc(N(C)C)c1	-5.9	89.1µM*	-15.4%	8.5%	?	0.0	G9a inh-2=8.91*
CCCCc1c(C)nc2ccc(C)cc2c1SCCC(=O)O	16.9	-16.1%	-14.7%	38.1%	-4.7%[59 µM]	0.0
COC(=O)/C(C(C)=O)=C(/C=C/C=C/N(C)C)N(C)C	-0.9	-33.8%	?	1.0%	?	13.5
Cc1cc2c(s1)c1cnn(Cc3cccc(Br)c3)c(=O)c1n2C	/	/	-32.9%	/	/	/
COCCN1Cc2cccc(C(=O)Nc3ccc(C)c(F)c3)c2C1=O	/	/	-8.3%	46.1%	-3.3%[59 µM]	/
Cc1cccc2c1cnn2C(=O)CCC(=O)NCC(C)c1ccccc1 (stereo not drawn)	-3.3	6.2%	4.2%	40.0%	/	-11.3
O=[N+]([O-])c1cc(-c2ccn[nH]2)ccc1Cl	-6.4	-14.6%	-16.7%	25.2%	36.0%	6.0
CN1C(=O)C(CC(=O)NCCc2ccccc2)N(NC(=O)c2ccc(Cl)cc2)C1=S (stereo not drawn)	7.3	-10.8%	-21.8%	37.0%	18.8%	-1.9
Cc1cccc(NC(=O)c2c(NC(=O)c3ccccc3)sc3c2CCCC3)c1	/	56.2µM*	79.4µM*	-7.1%	1.26µM*	/	G9a inh-2=2*
CCCCCCCCCCCCCCCCN	/	/	/	/	-4.4%[12.7 µM]	/
Oc1ccc(CCc2ccccc2F)c2cccnc12	/	/	-29.9%	/	/	/	JMJD2E inh-1=10µM*;JMJD2E inh-2=12.9µM*;FDH counter=-9.1%;JMJD2E MALDI inh=28.7*
Oc1ccc(CNc2ccccc2C(F)(F)F)c2cccnc12	/	/	56.2µM*	/	/	/	JMJD2E inh-1=3.98µM*;JMJD2E inh-2=12.9µM*;FDH counter=-18.2%;JMJD2E MALDI inh=11.2*
